Compound activity (PubChem BioAssay)
Hits are enriched below; roughly 8% of the tested compounds scored in any of these assays.
Marburg entry inh: inhibitors of Marburg virus binding or cell entry; Potency, µM (series often up to 37.8 µM), without a hit: top-dose activity change, negative = inhibition, most hits filed as inhibitors; Marburg virus pseudotyped entry inhibition, cell reporter; actives 1.8% (n = 300,000); calls by dose curve; tested in HEK293 cells; note: potency is the fitted concentration of half-maximal effect; % is set by controls: 0 for no effect and ±100 for the full control effect
Lassa entry inh: Lassa virus entry inhibition; Lassa virus pseudotype entry inhibition, cell reporter; Potency, µM (series often up to 37.9 µM), without a hit: top-dose activity change, negative = inhibition, most hits filed as inhibitors; actives 1.2% (n = 300,000); calls by dose curve; tested in HEK293 cells; note: potency is the fitted concentration of half-maximal effect; % is set by controls: 0 for no effect and ±100 for the full control effect; nearly all actives have a fitted effect of over 50% in size
HCV inhibitor: inhibitors of hepatitis C virus infection | actives 3.4% (n = 340,000) | Potency, µM (top dose mostly 41.8 µM), inactives show at the highest dose activity change, negative = inhibition, actives largely listed as inhibitors | Huh7.5.1 HCVcc-Cre infection, luciferase reporter, 44 h | AID 651820; active = well fitted inhibition curve with a large enough effect; inconclusive = small, poorly fitted or top-dose-only effect, or another doubt; inactive = no such curve, though single readings can be large or run the other way; note: potency is the fitted concentration of half-maximal effect; % is set by controls: 0 for no effect and ±100 for the full control effect
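Infectious HCV cell culture screen: compound-treated cells (1,000/well, pre-plated 4 h) are infected with HCVcc-Cre at roughly 0.5 moi and grown 44 h. Infection is quantified by luciferase signal after 15 min substrate incubation at room temperature.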
SARS PLpro yeast: inhibitors of SARS-CoV papain-like protease in yeast. Potency, µM (top dose mostly 32.9 µM), for the others: top-dose activity, positive = growth rescue, hits mostly activators. S. cerevisiae expressing SARS-CoV PLpro, growth rescue. AID 485353. actives 0.19% (n = 330,000); calls by dose curve; note: potency is the fitted concentration of half-maximal effect; 0% is about no effect; nearly all actives have a fitted effect of over 55% in size
FMDV inh: foot and mouth disease virus antiviral activity | FMDV antiviral cell-based qHTS | AID 1159524 | Potency, µM (doses to about 57.9 µM), for inactives: at the top dose activity change, negative = inhibition, hits mostly inhibitors | actives 1.2% (n = 410,000); calls by dose curve; tested in HEK293T cells; note: read-out not given here; potency is the fitted concentration of half-maximal effect; % is set by controls: 0 for no effect and ±100 for the full control effect; nearly all actives have a fitted effect of over 45% in size
HCMV antiviral: blocks human cytomegalovirus replication; HFF cells, HCMV-luciferase reporter, 72 h; active compounds read low; activity change, negative = inhibition, % at 57.5 µM; actives 4.5% (n = 410,000); in the data active = activity change below about -60%; inconclusive = no clear call, values can overlap the other calls; inactive = above about -39%; note: % is set by controls: 0 for no effect and ±100 for the full control effect
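After 16 h attachment at 37C, HFF cells received test compound and HCMV-luciferase (1 PFU/cell); reporter luminescence read 72 h later, data normalized against buffer-only and known inhibitor Salinomycin.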
The depositor's hits bear a star; [ ] = remark or other dose.

How did CC1(CSc2ccccc2)CC(=O)N1 (stereo unspecified) do in these assays?
FMDV inh: -4%; HCMV antiviral: -79*

What do the screens show for `NC(=O)c1cccc(-c2ccnc3c2CC(C(=O)Nc2cccc(C(F)(F)F)c2)O3)c1` (stereo unspecified)?
FMDV inh: 28µM*; HCMV antiviral: -22

Results for O=C1CSc2ccc(S(=O)(=O)N3CCN(c4ccccc4)CC3)cc2N1 ?
HCV inhibitor: 0%; SARS PLpro yeast: 1%; FMDV inh: -23%; HCMV antiviral: -22

Results for CCOc1cc(NC(=S)NCC2CCCO2)c(OCC)cc1NC(=O)c1ccc(C)cc1 (stereo unspecified) ?
Marburg entry inh: -1%; Lassa entry inh: -3%; HCV inhibitor: inconclusive; SARS PLpro yeast: 29%; FMDV inh: -7%; HCMV antiviral: 51

How did CCCC(=O)N1CCN(c2ccc(NC(=O)c3ccc([N+](=O)[O-])o3)cc2Cl)CC1 do in these assays?
Marburg entry inh: inconclusive; Lassa entry inh: inconclusive; HCV inhibitor: inconclusive; SARS PLpro yeast: -23%; FMDV inh: 20µM*; HCMV antiviral: -109*

How did O=c1cc(-c2ccccc2)[nH]n1-c1nc2ccccc2[nH]1 do in these assays?
Marburg entry inh: inconclusive; Lassa entry inh: inconclusive; HCV inhibitor: inconclusive; SARS PLpro yeast: 13%; FMDV inh: -20%; HCMV antiviral: -84*

What do the screens show for `Cc1cccn2cc(-c3cccc(S(=O)(=O)N4CC(C)OC(C)C4)c3)nc12` (stereo unspecified)?
HCV inhibitor: 22%; SARS PLpro yeast: 10%; FMDV inh: 4%; HCMV antiviral: -8

What do the screens show for `NC(=O)c1c(NC(=O)c2ccncc2)sc2c1CCCCCC2`?
Marburg entry inh: inconclusive; Lassa entry inh: 7%[46.1 µM]; HCV inhibitor: inconclusive; SARS PLpro yeast: -2%; FMDV inh: -8%; HCMV antiviral: -16

How did CC(C)CN1C(=O)N[C@@](NC(=O)c2cccnc2)(C(F)(F)F)C1=O do in these assays?
Marburg entry inh: 19%

What do the screens show for `Cc1cccc(-c2noc(CN(C(=O)c3ccc(C)c(C)c3)C(C)C)n2)c1`?
Marburg entry inh: -16%[46.1 µM]; Lassa entry inh: inconclusive; FMDV inh: inconclusive; HCMV antiviral: -95*

How did CCC(C)N(CC(=O)Nc1cccc(C)c1C)C(=O)CCl (stereo unspecified) do in these assays?
Marburg entry inh: 7%[46.1 µM]; Lassa entry inh: 3.2µM*; HCV inhibitor: 1.3µM*; SARS PLpro yeast: -1%; FMDV inh: 16µM*

Results for Cc1c(N2C(=O)/C(=C/C3CC=CCC3)SC2=S)c(=O)n(-c2ccccc2)n1C (stereo unspecified) ?
Marburg entry inh: inconclusive; Lassa entry inh: inconclusive; HCV inhibitor: 1%; SARS PLpro yeast: -1%; FMDV inh: 18µM*; HCMV antiviral: 17

Results for CN1/C(=C\P(=O)(N(C)C)N(C)C)C(C)(C)c2ccccc21 ?
Marburg entry inh: inconclusive; Lassa entry inh: inconclusive; HCV inhibitor: 4%; SARS PLpro yeast: 3%; FMDV inh: inconclusive; HCMV antiviral: -93*

What do the screens show for `CCOC(=O)N1CCN(C(=O)c2ccc3c(=O)n(-c4ccccc4F)c(=S)[nH]c3c2)CC1`?
Marburg entry inh: 13%[46.1 µM]; Lassa entry inh: 2%[46.1 µM]; HCV inhibitor: 4%; SARS PLpro yeast: -3%; FMDV inh: -3%; HCMV antiviral: -39

Results for C[C@@H]1CCC2[C@](C)(CO)C(O)CC[C@@]2(C)[C@@]12CC[C@](CO)(CCO)O2 (stereo partly specified) ?
FMDV inh: -5%

What do the screens show for `CCOc1ccc(Nc2c3ccccc3nc3ccccc23)cc1`?
HCV inhibitor: 4µM*; SARS PLpro yeast: -5%; FMDV inh: inconclusive; HCMV antiviral: -81*

How did COc1ccc(C2c3c(ncn(CCCO)c3=N)Oc3ccc4ccccc4c32)cc1OC (stereo unspecified) do in these assays?
Marburg entry inh: 8%[46.1 µM]; Lassa entry inh: inconclusive; HCV inhibitor: inconclusive; SARS PLpro yeast: 1%; FMDV inh: -15%; HCMV antiviral: 16

How did O=C(NC(=O)c1c(Cl)cccc1Cl)Nc1ccc(Oc2cccnc2)nc1 do in these assays?
Marburg entry inh: -9%; Lassa entry inh: -5%; HCV inhibitor: 0%; SARS PLpro yeast: -1%; FMDV inh: -10%; HCMV antiviral: -25

What do the screens show for `O=C(Nc1ccc(S(=O)(=O)N2CCc3ccccc32)cc1)C(F)(F)F`?
Marburg entry inh: inconclusive; Lassa entry inh: 14%; HCV inhibitor: -5%; SARS PLpro yeast: 0%; FMDV inh: -23%; HCMV antiviral: -14

What do the screens show for `Cc1cccc(N2CCN(C(=O)CNC(=O)c3cccc([N+](=O)[O-])c3)CC2)c1C`?
Marburg entry inh: inconclusive; Lassa entry inh: -20%; HCV inhibitor: 11µM*; SARS PLpro yeast: -5%; FMDV inh: inconclusive; HCMV antiviral: -64*

Results for CN[C@@H]1CC[C@H](c2ccc(Cl)c(Cl)c2)c2ccccc21 ?
SARS PLpro yeast: -4%; FMDV inh: inconclusive

Results for CCOc1cccc(CNCCc2c(C)[nH]c3ccc(OC(F)(F)F)cc23)c1O ?
HCV inhibitor: inconclusive; SARS PLpro yeast: -1%; FMDV inh: 14µM*; HCMV antiviral: -101*

What do the screens show for `O=C(COc1cccc(Br)c1)Nc1ccc(Cl)c(S(=O)(=O)N2CCOCC2)c1`?
Marburg entry inh: inconclusive; Lassa entry inh: -22%[46.1 µM]; HCV inhibitor: inconclusive; SARS PLpro yeast: -1%; FMDV inh: inconclusive; HCMV antiviral: -29

How did CCC1CN(CC(=O)NCc2ccc3c(c2)OCO3)Cc2ccc(Cl)cc2O1 (stereo unspecified) do in these assays?
FMDV inh: -5%

How did C=CC[C@@H](CC(=O)N[C@@H](CO)Cc1ccccc1)C(=O)N[C@H](COC(=O)[C@@H](CC=C)CC(=O)OC(C)(C)C)Cc1c[nH]c2ccccc12 do in these assays?
HCV inhibitor: inconclusive; SARS PLpro yeast: -5%; FMDV inh: 35µM*; HCMV antiviral: -7

Results for O=[N+]([O-])c1ccc(NN=C2CC3CCC2C3)c([N+](=O)[O-])c1 (stereo unspecified) ?
FMDV inh: 0%; HCMV antiviral: 11

Results for CCCNC(=O)NS(=O)(=O)c1ccc(Cl)cc1 ?
Marburg entry inh: -12%; Lassa entry inh: 14%; HCV inhibitor: -10%[8.37 µM]; SARS PLpro yeast: -5%; FMDV inh: inconclusive; HCMV antiviral: 55

How did COc1ccc2nc(C)cc(Nc3ccc(Cl)c(Cl)c3)c2c1 do in these assays?
Lassa entry inh: inconclusive; FMDV inh: inconclusive; HCMV antiviral: -106*
